# RXFP1 ag – RXFP1 (human) receptor agonism. Q9HBX9. HEK293T-RXFP1 cAMP TR-FRET, 30 min; response scale: percent of porcine relaxin response, buffer zero. AID 2676. actives 0.3% (n = 370,000). Potency, µM (highest dose often 57.5 µM), without a hit: at the highest dose activation, actives largely listed as activators; active = well fitted activation curve with a large enough effect; inconclusive = small, poorly fitted or top-dose-only effect; note: potency is the fitted concentration of half-maximal effect; % is set by controls: 0 for no effect and ±100 for the full control effect; nearly all actives have a fitted effect of over 60% in size
#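 HEK293 cells stably expressing RXFP1, treated 30 min at 37C with compounds plus PDE4 inhibitor Ro 20174; cAMP measured by HTRF TR-FRET. Normalized to buffer and 29 nM porcine relaxin; EC50 by Hill fit.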
# gsp ag – gsp mutant agonism. gsp mutant cells, cAMP HTRF, 30 min. Potency, µM (top dose mostly 76.9 µM), for inactives: at the highest dose activation (cAMP increase), most hits filed as activators. actives 0.13% (n = 340,000). AID 624287; active = well fitted activation curve with a large enough effect; inconclusive = small, poorly fitted or top-dose-only effect, or another doubt; inactive = no such curve, though single readings can be large or run the other way; cell line not stated here;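 note: phosphodiesterase inhibitor Ro 20-1724 added with compounds to block cAMP breakdown; potency is the fitted concentration of half-maximal effect; nearly all actives have a fitted effect of over 60% in size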
#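 Cells in DMEM/10% FBS with G418 were pretreated with compounds in DMSO plus […] (300 uM stock) for 30 min at 37C. cAMP was measured by HTRF (cAMP-d2 plus anti-cAMP antibody-K) after 30 min at room temperature.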
# gsp antag – gsp mutant antagonism. Potency, µM (highest dose often 76.9 µM), for the others: at the top dose activity change, negative = inhibition, actives largely listed as inhibitors. gsp-mutant cells, cAMP HTRF, 30 min. actives 0.4% (n = 340,000); calls by dose curve; cell line not stated here;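 note: intracellular cAMP measured with PDE inhibitor Ro 20-1724 present during compound exposure; potency is the fitted concentration of half-maximal effect; % is set by controls: 0 for no effect and ±100 for the full control effect; nearly all actives have a fitted effect of over 65% in size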
#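 Measurement of cellular cAMP by homogeneous time-resolved fluorescence following a 30 min compound exposure at 37C. The PDE inhibitor […] was present throughout; the assay buffer was DPBS with 0.05% BSA and 0.005% Tween 20.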
# TSHR antagonist – blocks TSH signaling through the human TSH receptor | actives 0.2% (n = 330,000) | P16473 | activity change, negative = inhibition, % at 11.5 µM | TSHR-expressing cells, TSH-stimulated cAMP HTRF, 2 h; active compounds read low;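 active = activity change below a set negative limit, meaning inhibition stronger than a set level, cut at about -70% in these data; inconclusive = activity change between two set negative limits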; note: % is set by controls: 0 for no effect and ±100 for the full control effect
# Target sequence (P16473 whole entry, looked up): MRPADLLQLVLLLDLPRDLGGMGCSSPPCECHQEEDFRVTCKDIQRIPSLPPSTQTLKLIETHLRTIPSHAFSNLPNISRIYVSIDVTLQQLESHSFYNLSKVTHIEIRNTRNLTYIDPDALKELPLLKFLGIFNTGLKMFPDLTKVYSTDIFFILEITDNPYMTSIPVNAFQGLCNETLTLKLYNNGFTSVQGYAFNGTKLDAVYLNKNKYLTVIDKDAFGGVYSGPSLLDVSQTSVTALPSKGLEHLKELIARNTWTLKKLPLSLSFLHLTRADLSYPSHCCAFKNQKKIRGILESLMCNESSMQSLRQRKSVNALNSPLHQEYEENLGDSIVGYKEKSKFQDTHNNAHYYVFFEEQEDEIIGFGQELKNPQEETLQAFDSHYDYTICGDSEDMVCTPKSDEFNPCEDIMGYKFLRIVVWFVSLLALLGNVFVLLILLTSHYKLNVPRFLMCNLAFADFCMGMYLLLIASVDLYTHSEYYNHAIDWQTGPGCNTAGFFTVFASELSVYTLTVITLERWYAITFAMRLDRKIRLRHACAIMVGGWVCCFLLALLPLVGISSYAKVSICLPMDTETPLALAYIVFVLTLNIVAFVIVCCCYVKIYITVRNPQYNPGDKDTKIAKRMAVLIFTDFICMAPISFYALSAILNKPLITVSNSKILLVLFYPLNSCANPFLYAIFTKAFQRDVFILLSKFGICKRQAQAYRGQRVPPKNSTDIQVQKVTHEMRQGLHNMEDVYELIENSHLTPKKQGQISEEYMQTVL
#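 TSHR-expressing cells, 200/well, pre-treated with compound, then stimulated with EC80 TSH (4nM final) for 2 hours at 37 deg C. cAMP measured by competitive HTRF: anti-cAMP cryptate antibody in lysis buffer plus cAMP-d2, read after 30 minutes at room temperature.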
# RXFP1 antag – blocks the human relaxin receptor RXFP1. AID 1259400. Q9HBX9. actives 0.59% (n = 350,000). activity change, negative = inhibition, % at 57.5 µM. HEK293-RXFP1, relaxin-stimulated cAMP HTRF, 30 min; active compounds read low;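 active = activity change of -60% or lower, but not beyond a set lower limit; inconclusive = change between -60% and -40%, or beyond the set limit; inactive = change above -40%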; note: % is set by controls: 0 for no effect and ±100 for the full control effect
# The depositor's hits bear a star; ? = inconclusive; / = not tested or not shown; [ ] = dose if it differs, or a comment. This is a sample that favours compounds with a hit; in the whole collection about 1% have one here.
SMILES,RXFP1 ag,gsp ag,gsp antag,TSHR antagonist,RXFP1 antag
Cc1ccc(CNc2ncnc3c2c(-c2ccccc2)cn3-c2cccc(Cl)c2)cc1,2%,/,/,/,23
Cc1cc(O)c(CN2CCN(c3ccccc3)CC2)c2oc(=O)cc(C)c12,18µM*,/,/,/,-8
COc1cc2c(cc1OC)C(C)N(C(=O)c1cc3c(s1)-c1ccccc1OC3)CC2 (stereo not given),1%,14%,-24%,3,-34
COc1ccc(C2c3ccc4ccccc4c3Oc3ncn(CCO)c(=N)c32)cc1 (stereo not given),-1%,?,2%,3,-12
Cc1ccc(C)c(OCCn2c(-c3ccc(Cl)cc3)nc3ccccc3c2=O)c1C,2%,/,/,/,-1
O=C1/C(=C/c2ccc(Br)cc2)Oc2cc(O)ccc21,8%,25%,-25%,-35,2
CCC1=Nc2cc(C(=O)N3CCC(C)CC3)ccc2Sc2ccc(C)cc21,1%,/,/,/,?
Cc1ccnc(NC(=O)c2cccc(S(=O)(=O)Nc3ccc(C)cc3C)c2)c1,/,?,-24%,-10,-77*
NC(=O)c1cc[n+](CC2=C(C(=O)O)N3C(=O)[C@@H](NC(=O)[C@@H](c4ccccc4)S(=O)(=O)[O-])[C@H]3SC2)cc1,/,/,/,-5,/
CC(NCc1ccc2c(c1)OCO2)c1ccccc1 (stereo not given),-3%,8%,9%,0,5
c1ccc2c(c1)[nH]c1c(N3CCCC3)ncnc12,0%,?,?,-25,-11
Cc1cc2nnc(SCc3ccc(F)cc3)n2c2ccccc12,4%,/,/,/,/
CC1C(=O)N(Cc2ccccc2F)c2ccccc2N1C(=O)c1c(F)cccc1F (stereo not given),-1%,-19%,?,-38,-11
CCN(C(=O)c1cc2c(=O)n3ccccc3nc2n1C)C1CCCCC1,24%,?,25%,-123*,24
O=C(CSc1ncc2c(n1)-c1cc(Cl)ccc1N(Cc1ccccc1)S2(=O)=O)NCc1ccccc1,2%,/,/,/,/
CC(C)(C)c1ccc(C(=O)Nc2ccc3nc(SCC(=O)N4CCCC4)sc3c2)cc1,4%,/,/,/,-101*
O=C(Nc1ccc2nc(SCC(=O)N3CCCC3)sc2c1)c1cccc(Cl)c1,2%,/,/,/,-34
COc1ccc(S(=O)(=O)N(CC(=O)NCc2cccnc2)Cc2ccccc2)cc1,0%,1%[15.4 µM],11µM*,8,-3
CCOc1ccc(/C=C/c2nc(C#N)c(NCc3ccc(OC)cc3)o2)cc1,6%,/,/,/,3
COc1ccc(NC(=O)CSCC(=O)Nc2ccc(S(=O)(=O)N3CCCCC3)cc2)cc1,1%,20%[15.4 µM],-5%,-11,-64*
Cc1nc2nc(NC(=O)c3ccc(C(C)(C)C)cc3)[nH]n2c(=O)c1C,-3%,/,/,/,3
O=c1cc(C(F)(F)F)nc(SC/C=C/c2ccccc2)[nH]1,1%,-11%,?,?,-78*
Nc1nonc1-n1nnc(C(=O)N/N=C/c2cccnc2)c1CSc1ccc(Cl)cc1,1%,-7%,35µM*,-22,-65*
Cc1ccccc1N1CCN(Cc2ccc(Br)o2)CC1,1%,10%[15.4 µM],4%,17,-65*
CCOc1cc(N2CCOCC2)c(OCC)cc1NC(=O)c1cccc(S(=O)(=O)N2CC(C)OC(C)C2)c1 (stereo not given),/,-33%,/,/,0
SMILES,RXFP1 ag,gsp ag,gsp antag,TSHR antagonist,RXFP1 antag
CC(C)c1ccc(NC(=O)C(Cc2ccccc2)n2cccc2)cc1 (stereo not given),4%,/,/,/,-71*
Oc1cccc(C2c3[nH]c4ccccc4c3CCN2Cc2ccc3c(c2)CCO3)c1 (stereo not given),0%,10%[15.4 µM],-5%,-7,-61*
COc1ccc(N2CCN(Cc3nnc(-c4cccc(Br)c4)o3)CC2)cc1,3%,/,/,/,6
COc1ccc(C(=O)Nc2nc3n(n2)C(c2ccc(Cl)cc2)C=C(c2ccccc2)N3)cc1OC (stereo not given),20µM*,/,/,/,-10
N#Cc1c(N)nc2c(c1-c1cccc(O)c1)CCCCCC2,1%,?,2%,6,-9
CCCn1c(=O)c2sccc2n2c(CCCC(=O)NCc3cccnc3)nnc12,22%,?,22%,21,-3
Cc1ccc(S(=O)(=O)N(C)c2ccc(C(=O)Nc3ccccn3)cc2)cc1,0%,-27%,-28%,1,-25
CCOc1ccccc1N(C)C(=O)Cn1cnc2sc(C)c(S(=O)(=O)N3CCC(C)CC3)c2c1=O,1%,/,/,/,-15
O=C(Nc1ccc(Cl)cn1)C1C(c2ccccc2)C1(Cl)Cl (stereo not given),1%,0%[15.4 µM],-5%,-25,-98*
NCc1ccccc1Sc1ccccc1CO,/,/,/,/,-16
CN(C(=O)c1cc2c(=O)n3ccccc3nc2n1C)C1CCCCC1,?,?,18%,39,1
O=C1N=c2ccccc2=C1c1sc(Nc2ccc(O)cc2)nc1O,-2%,-6%[15.4 µM],-6%,-11,-81*
CCOc1ccccc1C(=O)NCC(=O)NCc1ccc(S(=O)(=O)N2CCOCC2)cc1,2%,32µM*,-10%,-4,-12
Cc1cc(C)cc(OCC(=O)N2CCC(c3nc4ccccc4o3)CC2)c1,-3%,/,/,/,?
Cc1nc(N2CCN(S(=O)(=O)c3ccccc3C#N)CC2)c2c(-c3ccccc3)csc2n1,2%,?,?,-79*,3
COc1ccc(-c2csc(N(CCCN(C)C)C(=O)c3ccc(C(C)(C)C)cc3)n2)cc1,0%,0%[15.4 µM],5%,-2,-65*
Cc1ccc(C(C)C)c(OCc2ccc(C(=O)N/N=C/c3ccc(O)cc3O)cc2)c1,0%,-4%,3%,-16,-15
O=C(Nc1cc(-c2nc3cc(Cl)ccc3o2)ccc1Cl)c1cc2ccccc2o1,4%,/,/,/,/
C#CC(c1ccccc1)(c1ccccc1)n1ccnc1,/,-7%,/,/,10
COc1ccc(OC)c(C2C(C(=O)c3cc4ccccc4o3)=C(O)C(=O)N2c2cc(C)on2)c1 (stereo not given),?,14µM*,-8%,36,/
CCOC(=O)c1cc(-c2ccccc2)n(CC(=O)N(C)c2ccc(OC)cc2)c1C,-3%,/,/,/,-74*
Cn1c(=O)n(C)c2cc(N3CCOCC3)c(NS(=O)(=O)c3cccc(C#N)c3)cc21,3%,/,/,/,-7
O=C(Cc1c(F)c(F)c(F)c(F)c1F)Nc1nc(-c2ccccc2)cs1,10%,-6%[15.4 µM],-11%,-33,-65*
CCOC(=O)C1=C(CN(C)Cc2ccccc2)NC(=O)NC1c1ccc(OC(C)C)cc1 (stereo not given),2%,/,/,/,/
Cc1cccc(OCC(=O)N(Cc2ccco2)c2c(N)n(Cc3ccccc3)c(=O)[nH]c2=O)c1,-1%,-31%,50µM*,-8,-6

# Screening data deposited in PubChem by National Center for Advancing Translational Sciences (NCATS).
